Screening data from PubChem BioAssay.
DT40 TDP1 CPT – DT40-hTDP1 cell growth loss with CPT | chicken DT40 Tdp1-/-;hTDP1 cells + 20 nM CPT, ATP luminescence, 48 h | Potency, µM (series often up to 46.2 µM), for inactives: top-dose activity change, negative = growth inhibition, most hits filed as inhibitors | 420,000 compounds, 12% hits; note: % is set by controls: 0 for no effect and ±100 for the full control effect; nearly all actives have a fitted effect of over 55% in size
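Chicken DT40 Tdp1-/- cells complemented with human TDP1, 400 cells/well, exposed to compounds plus 20 nM camptothecin for at least 48 h at 37 C; viability read as ATP content by CellTiter-Glo luminescence.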
HepG2 viability – kills HepG2 cells in TGF-b inhibitor counter-screen. HepG2 CAGA-GFP viability, ATP luminescence, 18 h. Potency, µM (titrated, usually from 46.1 µM), for the others: at the top dose activity change, negative = cytotoxicity, usual class: cytotoxic. 410,000 compounds, 0.76% hits. AID 588856
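HepG2 CAGA-GFP cells (1000/well, DMEM with 1% FBS) received compound, then TGF-beta at 500 pg/mL final, and were incubated 18 hours at 37 degrees C. Viability was read by CellTiter-Glo luminescence. Media-only wells were set as complete cell-killing and DMSO as no toxicity.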
HT1080-NT tox – kills 2HG-producing HT-1080-NT fibrosarcoma cells; HT-1080-NT fibrosarcoma viability, CellTiter-Glo ATP luminescence, 48 h; Potency, µM (highest dose often 46.1 µM), for the others: at the highest dose activity, negative = less viability, actives largely listed as cytotoxic; 360,000 compounds, 1.6% hits;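 note: NT is the 2HG producing partner of a matched IDH1 knockdown line; 0% = DMSO-treated cells and -100% = media-only wells without cells; nearly all actives have a fitted effect of over 55% in size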
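A 48-hour cytotoxicity screen used HT-1080-NT cells plated 2 hours before compound delivery. ATP-based CellTiter-Glo luminescence measured viability, normalized to DMSO and no-cell controls.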
HT1080 IDH1KD tx – toxicity to HT-1080 IDH1 knockdown cells (counter line). AID 686971. HT-1080 IDH1 knockdown viability, ATP luminescence, 48 h. Potency, µM (top dose mostly 46.1 µM), inactives show top-dose activity, negative = toxicity, hits mostly cytotoxic. 360,000 compounds, 2% hits;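 note: 0% = DMSO wells and -100% = cell-free medium wells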
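Viability of IDH1-knockdown HT-1080 fibrosarcoma cells was assessed by CellTiter-Glo after 48 h at 37 °C with titrated compound; concentration-effect curves were classified by fit quality and response size.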
DT40 TDP1 no CPT – qHTS for Inhibitors of human tyrosyl-DNA phosphodiesterase 1 (TDP1): qHTS in cells in absence of CPT. DT40 Tdp1-/- hTDP1 cells, no CPT, ATP luminescence, 48 h. Potency, µM (series often up to 46.2 µM), inactives show at the highest dose activity change, negative = growth inhibition, usual class: inhibitors. 420,000 compounds, 15% hits. AID 686978, 2013; note: % is set by controls: 0 for no effect and ±100 for the full control effect; nearly all actives have a fitted effect of over 55% in size
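Stably hTDP1-transfected Tdp1-null chicken DT40 cells were treated with library compounds minus camptothecin and grown for at least 48 hr at 37 °C, after which cellular ATP was quantified by luminescence.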
TGFb inhibitor – inhibitors of TGF-b signaling; HepG2 CAGA-GFP TGF-b/SMAD3 reporter, GFP fluorescence, 18 h; TGF-beta stimulated, 500 pg/mL final; Potency, µM (titrated, usually from 46.1 µM), for the others: top-dose activity, negative = inhibition, actives largely listed as inhibitors; 410,000 compounds, 1.2% hits; AID 588855; note: % is set by controls: 0 for no effect and ±100 for the full control effect; nearly all actives have a fitted effect of over 65% in size
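Using HEPG2 CAGA-GFP reporter cells at 1000 cells/well, we pinned test compounds, stimulated with recombinant TGF-beta (500 pg/mL final) and measured total well GFP after 18 h.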
An asterisk follows results filed as active; ? = inconclusive; · = not tested or not shown; [ ] = dose if it differs, or a comment. An excerpt weighted towards active compounds, which were near 17% of everything screened. Calls come from the whole dose curve; as a rule, active = well fitted curve in the direction sought with a large enough effect; inconclusive = small, poorly fitted or top-dose-only effect, or another doubt; inactive = no such curve, though single readings can be large; an effect the other way counts as inactive or inconclusive. Potency is the fitted concentration of half-maximal effect.

SMILES	DT40 TDP1 CPT	HepG2 viability	HT1080-NT tox	HT1080 IDH1KD tx	DT40 TDP1 no CPT	TGFb inhibitor
C[C@]12CC[C@H](O)C[C@H]1CC[C@@H]1[C@@H]2CC[C@]2(C)[C@@H](c3ccc(=O)oc3)C[C@H]3O[C@]132	?	·	·	·	15µM*	·
CC(C)(C)c1o[nH]c(=O)c1CC(N)C(=O)O (configuration not stated)	13.1%	2.3%	19.8%	7.5%	-7.6%	11.8%
Oc1c(Cl)cccc1Cc1cc(Cl)cc(Cl)c1O	?	-29.3%	?	?	20.6µM*	11.2µM*
CN(C)C(=O)O/N=C(\N)COc1ccc(C(C)(C)C)cc1	20.6µM*	-98.2%	11.6µM*	20.6µM*	?	?
C=C(CC1CC(O)[C@]2(C)OC3CC4OC5C[C@]6(C)O[C@]7(C)CCC8OC9C[C@]%10(C)OC%11C(C)=CC(=O)OC%11CC%10OC9C[C@@H](C)C8OC7CC6O[C@]5(C)C/C=C\C4OC3CC2O1)C(=O)O (some centres not stated)	?	0.6%	3.4%	11.8%	?	6.5%
CC(=NCC1CCCO1)c1c(O)n(-c2ccccc2C)c(=O)[nH]c1=O (configuration not stated)	-3.3%	-7.6%	-2.3%	-6.3%	-16.5%	19.2%
O=C(NC(=O)c1c(F)cccc1F)Nc1ccc(Cl)cc1	-8.8%	·	·	·	-6.6%	·
c1ccc(C2CC3CC(c4ccco4)N2O3)cc1 (configuration not stated)	-0.6%	-7.4%	15.2%	4.6%	-18.4%	1.7%
CN1C2CCC1CC(OC(c1ccccc1)c1ccc(Cl)cc1)C2 (configuration not stated)	2.99µM*	·	·	·	4.73µM*	·
CC1(O)CCC2C3CCC4=CC(=O)CCC4(C)C34OC4CC21C (configuration not stated)	-0.2%	-9.1%	18.8%	5.7%	-6.4%	-3.9%
COc1ccc(-n2nnnc2C(CCc2ccccc2)N2CCC3(CC2)C(=O)NCN3c2ccccc2)cc1 (configuration not stated)	?	-14.1%	?	?	?	?
Cc1ccccc1C(=O)Oc1cccc(Nc2ncnc3ccccc23)c1	16.4µM*	-20.6%	-18.5%	?	13µM*	-11.1%
COC(=O)C1=C(c2ccc(C(C)=O)cc2)C[C@@H]2CC[C@H]1N2C(=O)NCc1ccc(F)cc1	-7.9%	3.2%	?	10.0%	?	2.0%
c1csc(CN2CCC3(CCNCC3)CC2)n1	5.7%	·	·	·	9.6%	·
ClCCN(CCCl)c1ccc(/C=C/c2sc3ccccc3[n+]2CCCCI)cc1	3.16µM*	-15.0%	·	·	2.51µM*	?
COc1ccc(C(CNC(=O)c2cc(S(=O)(=O)N3CCCCC3)ccc2C)N2CCCC2)cc1 (configuration not stated)	?	-0.2%	-0.5%	0.4%	?	0.0%
COC(=O)C1=C(c2cc3ccccc3o2)C[C@@H]2CC[C@H]1N2C(=O)NCc1ccc(C(F)(F)F)cc1	?	-21.0%	20.6µM*	?	·	2.8%
CCOc1ccccc1C1SCC(=O)Nc2c1c(=O)[nH]n2C(CC)CC (configuration not stated)	-1.3%	3.9%	8.0%	11.0%	5.0%	-5.6%
Cc1cccc(C(C)c2cnc[nH]2)c1C (configuration not stated)	26.6µM*	·	·	·	?	·
COc1ccccc1-n1c(-c2cccs2)nc2ccccc2c1=O	14.6µM*	-6.0%	0.2%	6.3%	13µM*	-26.3%
COC(=O)C1=C(c2ccc(F)cc2OCc2ccccc2)C[C@@H]2CC[C@H]1N2C(=O)NCc1ccccc1Br	?	-6.9%	0.0%	-16.2%	16.4µM*	-0.6%
CCOC(=O)[C@]12Cc3cc(Cl)ccc3[C@H]1N(C)C(=O)c1cc(OC)ccc12	23.1µM*	·	?	?	16.4µM*	·
Nc1c(Cl)c(Cl)c(Cl)c(Cl)c1Cl	-0.9%[92.5 µM]	·	·	·	-4.9%[92.5 µM]	·
CCOCCSc1nc2c(c(-c3cccs3)c1C#N)CC/C2=C/c1cccs1	?	-4.0%	-15.8%	-38.0%	?	-23.0%
CC1=C(C)CC2(C(=O)NC(=S)NC2=O)C(C)C1 (configuration not stated)	4.2%	-5.6%	11.1%	14.3%	-0.7%	-7.4%
SMILES	DT40 TDP1 CPT	HepG2 viability	HT1080-NT tox	HT1080 IDH1KD tx	DT40 TDP1 no CPT	TGFb inhibitor
Cc1cccc(-n2c(=O)c3c(c4cc(C)ccc4n3C)n(CC(=O)Nc3ccc(C)c(C)c3)c2=O)c1	-19.8%	0.8%	·	·	?	-6.6%
COC(=O)C1=C(c2ccc(F)cc2OCc2ccccc2)C[C@@H]2CC[C@H]1N2C(=O)NCCCc1ccccc1	25.9µM*	0.3%	-11.8%	-1.1%	?	-11.2%
Cc1cc(O)c2c3c(c(=O)oc2c1)CCC(C)C3 (configuration not stated)	14.6µM*	-28.2%	-0.4%	-1.7%	11.6µM*	?
CCCCCN1C(=O)c2cc(OC)ccc2[C@@]2(C(=O)OCC)Cc3cc(OC)ccc3[C@@H]12	10.3µM*	·	14.6µM*	13µM*	5.17µM*	·
CN(C)N=O	16.6%	-0.6%	4.4%	3.1%	-6.6%	1.9%
COc1ccc(CCNc2oc(-c3ccc(OC)c(OC)c3)nc2P(=O)(OC)OC)cc1OC	-29.5%	7.2%	9.3%	8.9%	?	7.1%
COc1ccc(CCNCc2ccccc2)cc1	-10.2%	-3.9%	-1.0%	-3.3%	?	-0.2%
CCOc1ccc(C=C2C(=O)NC(=S)NC2=O)cc1OCC	1.2%	-13.7%	2.6%	2.8%	-4.0%	15.6%
CCCC(=O)NC1=C(N2CC2)C(=O)C(NC(=O)CCC)=C(N2CC2)C1=O	0.82µM*	12.7%	-26.8%	-18.2%	1.64µM*	16.6%
C/C=C(/C)C(=O)O[C@H]1C(C)=C2[C@H]([C@@H]1OC(=O)CCCCCCC)[C@@](C)(OC(C)=O)C[C@H](OC(=O)CCC)[C@@]1(O)[C@H]2OC(=O)[C@@]1(C)O	?	·	·	·	-8.2%[21.1 µM]	·
